The values below come from PubChem BioAssay (EPA / NIEHS).

A short description of test [1]: ATG_XTT_Cytotoxicity: Cytotoxicity Assessment in the Attagene TRANS-FACTORIAL HepG2 Assay (AID 2283584). In short, it runs like this: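 Transfect HepG2 with GAL4-UAS reporter units, dose compound, incubate 24 h, then measure viable cell number by XTT. Fit concentration response against DMSO baseline.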
Test [2] is described as follows: TOX21_p53_BLA_p2_viability: Viability Assessment in the Tox21 HCT-116 p53 Agonism Beta-lactamase Assay, Phase 2 (AID 2283591).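 Further: compound exposure lasted 16 h at 37 °C; actives lower the ATP signal meaning cytotoxicity.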 In short, it runs like this:
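HCT-116 p53-bla cells (4000/well) rested 5 h at 37C, then received compounds in DMSO (217-fold dilution) for 16 h at 37C, 5% CO2. After the CCF4 read, CellTiter-Glo was added; ATP luminescence was read after 30 min at room temperature.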

In test [3] the target is Cellular tumor antigen p53 (Homo sapiens) (UniProt P04637). The experiment in a line: TOX21_p53_BLA_p2_ratio: Tox21 HCT-116 p53 Agonism Beta-lactamase Assay, Ratio, Phase 2 (AID 2283592). The method, boiled down: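 Cleaved-to-uncleaved substrate ratio (460 vs 530 nm) measured in HCT116 cells with an inducible beta-lactamase reporter linked to p53 activity. Compounds incubated 16 h at 37C before 2 h room-temperature CCF4-AM loading.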
Sequence of Cellular tumor antigen p53 (Homo sapiens) (P04637 whole entry, looked up): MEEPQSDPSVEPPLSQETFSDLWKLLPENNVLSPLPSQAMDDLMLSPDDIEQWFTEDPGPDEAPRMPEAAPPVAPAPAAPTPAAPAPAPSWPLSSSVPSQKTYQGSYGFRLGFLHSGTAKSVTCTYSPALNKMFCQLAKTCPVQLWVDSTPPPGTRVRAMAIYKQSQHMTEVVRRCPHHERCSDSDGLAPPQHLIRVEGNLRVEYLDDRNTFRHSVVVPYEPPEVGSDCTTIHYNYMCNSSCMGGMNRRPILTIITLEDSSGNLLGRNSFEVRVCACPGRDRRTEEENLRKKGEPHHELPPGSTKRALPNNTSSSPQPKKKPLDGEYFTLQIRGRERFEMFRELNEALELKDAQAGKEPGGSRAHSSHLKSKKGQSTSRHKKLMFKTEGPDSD

Test [4] in a line: TOX21_p53_BLA_p3_viability: Viability Assessment in the Tox21 HCT-116 p53 Agonism Beta-lactamase Assay, Phase 3 (AID 2283593).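 Further: cells exposed to compound for 16 h before reading.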 The method, boiled down:
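HCT-116 cells (4000/well) rested 5 h at 37C, then got DMSO compounds by pin tool (217-fold dilution) for 16 h at 37C, 5% CO2. After the bla read, CellTiter-Glo was added and luminescence read at 30 min, room temperature.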

Test [5] has as its target Cellular tumor antigen p53 (Homo sapiens) (UniProt P04637). The test is described as follows: TOX21_p53_BLA_p3_ratio: Tox21 HCT-116 p53 Agonism Beta-lactamase Assay, Ratio, Phase 3 (AID 2283596). The method, boiled down:
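Cells were seeded at 4000/well, rested 5 h at 37C, then dosed with DMSO compound solutions (217-fold dilution) for 16 h. CCF4-AM substrate was loaded for 2 h at room temperature, and the 460/530 nm emission ratio was fitted for gain of signal versus DMSO.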

A short description of test [6]: TOX21_p53_BLA_p4_viability: Viability Assessment in the Tox21 HCT-116 p53 Agonism Beta-lactamase Assay, Phase 4 (AID 2283597).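 Further: hits lower the luminescence signal meaning cytotoxicity.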 The method, boiled down: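 Viability is taken as cellular ATP: after 16 h compound exposure of HCT116 cells and a 2 h room-temperature CCF4-AM substrate step, CellTiter-Glo reagent is added and luminescence is measured 30 min later.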
Test [7] deals with Cellular tumor antigen p53 (Homo sapiens) (UniProt P04637). The experiment in a line: TOX21_p53_BLA_p5_ratio: Tox21 HCT-116 p53 Agonism Beta-lactamase Assay, Ratio, Phase 5 (AID 2283599). In short, it runs like this: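 HCT-116 cells carrying a p53-inducible beta-lactamase reporter were seeded at 4000 cells/well and dosed after 5 h with compound in DMSO (217-fold dilution). After 16 h at 37C, CCF4-AM substrate was added for 2 h, and the 460/530 nm emission ratio was scored as gain-of-signal versus DMSO.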

Test [8] in a line: TOX21_p53_BLA_p5_viability: Viability Assessment in the Tox21 HCT-116 p53 Agonism Beta-lactamase Assay, Phase 5 (AID 2283600). The method, boiled down: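 Viability is taken from cellular ATP content, measured by luciferase luminescence in the same wells after the beta-lactamase ratio read. Cells are seeded at 4000 per well and exposed to DMSO-dissolved compounds, diluted 217-fold, for 16 h.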

Test [9] has as its target Cellular tumor antigen p53 (Homo sapiens) (UniProt P04637). The experiment in a line: TOX21_p53_BLA_p4_ratio: Tox21 HCT-116 p53 Agonism Beta-lactamase Assay, Ratio, Phase 4 (AID 2283601). The method, boiled down: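 HCT116 cells carrying an inducible beta-lactamase reporter were plated at 4000 cells/well, rested 5 h, then exposed to compounds in DMSO (217-fold dilution) for 16 h at 37C. CCF4-AM substrate was loaded 2 h at room temperature; 460/530 nm emission ratio scored gain-of-signal versus DMSO.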

“And” between values parts separate entries of the source, which are not always exact repeats. Identical values can stand only once. Results filed as inconclusive are left out. Some compounds were tested as several samples or in several runs, with calls that do not always agree. The source made the active and inactive calls. How the source made its calls: active means hit-call score of the fitted dose curve at least 0.9, where 1 is the maximum; inconclusive means response in the unintended direction; inactive means score below 0.9.

In the case of `CCn1c2ccccc2c2cc(N)ccc21`, the compound was called inactive in test [1], in test [2], in test [3], in test [4], in test [5] and in test [6]. Further, the outcome in test [7], in test [8] and in test [9] was inactive. The AC50 (in general, the midpoint of the concentration-response curve, whichever way the signal moves) was 65.1 µM (active) and 74.2 µM (active) in [3]; 68 µM (active) in test [5]; 64 µM (active) in test [9].
As to `O=C(Cl)c1cccc(C(=O)Cl)c1`, the result in test [1], in test [2], in test [3], in test [4], in [5] and in [6] was inactive. For the same compound, the outcome in test [7], in test [8] and in test [9] was inactive. Moreover, in [3], the AC50 was 46.1 µM (active).
Consider `CCCCC/C=C/C=C/C=O`, for which the call in test [1], in [2], in [3], in test [5], in test [6] and in [7] was inactive. In addition, in test [8], the result was inactive. Moreover, the AC50 in test [2] is 62.9 µM (active); in [4], 86.9 µM (active) and 30.3 µM (active); in test [6], 75 µM (active).
`NCCCN1CCOCC1`: the compound was called inactive in test [1].
On the same count and under the same terms, to `Cc1ccc(C(=O)O)o1` belongs “inactive”.
On to `CC(=O)OCCOC(C)=O`, for which the result in [1], in test [2], in [3], in test [4], in test [5] and in test [6] was inactive. For the same compound, the outcome in test [7], in test [8] and in test [9] was inactive. Moreover, the half-maximal activity concentration (AC50) in test [5] is 87.2 µM (active).
On to `CNCCCC12CCC(c3ccccc31)c1ccccc12`, for which the call in test [1], in test [2], in test [3], in [4], in [5] and in [7] was inactive. In addition, the outcome in [9] was inactive. The half-maximal activity concentration (AC50) in [2] is 64.5 µM (active); in [3] it was 85.8 µM (active); in test [4] it was 70.4 µM (active); in test [6], 62.7 µM (active) and 36.6 µM (active); in test [7] it was 90.1 µM (active); in test [9] it was 87 µM (active).
